# From PubChem BioAssay
# Calls of active or inactive are those of the source.
# Experiments:
# [1] = compound effects on lung adenocarcinoma cell viability – A549, calcein-AM fluorescence, 48 h, basal, profiling panel (AID 1162); settings: higher = more signal
# [2] = compound effects on differentiated 3T3-L1 adipocyte viability – cell-based, 3T3-L1 adipocytes, calcein-AM fluorescence, 48 h, basal, profiling panel (AID 1163); settings: 3T3-L1 adipocytes viability, higher = more signal
# [3] = compound effects on hepatocellular carcinoma cell viability – HepG2, calcein-AM fluorescence, 48 h, basal, profiling panel (AID 1164); settings: higher = more signal
# [4] = compound effects on multiple myeloma cell viability – MM1S, calcein-AM fluorescence, 48 h, basal, profiling panel (AID 1165); settings: higher = more signal;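 further: viability of MM1S multiple myeloma cells under basal unstimulated conditions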
# [5] = calcein-AM signal in unstimulated myeloma cells – cell-based, calcein-AM fluorescence, 48 h, PK04 Diversity Set, profiling panel (AID 1166); settings: RPMI8226 myeloma viability, higher = more signal;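 further: cells grown under basal conditions without added stimulus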
# [6] = JC-1 mitochondrial signal, unstimulated HepG2 cells – cell-based, JC-1 fluorescence, 24 h, 100 nL compound, profiling panel (AID 1167); settings: HepG2 mitochondrial potential, higher = more signal
# [7] = JC-1 mitochondrial signal, unstimulated adipocytes – cell-based, JC-1 fluorescence, 3T3-L1 adipocytes, 24 h, 100 nL compound, profiling panel (AID 1168); settings: JC-1 mitochondrial fluorescence, higher = more signal, called active from +8 up or from −8 down
# [8] = JC-1 mitochondrial signal, unstimulated myeloma cells – cell-based, JC-1 fluorescence, RPMI8226, 24 h, 100 nL compound, profiling panel (AID 1169); settings: JC-1 mitochondrial potential fluorescence, higher = more signal
# [9] = JC-1 mitochondrial signal, unstimulated MM1S myeloma – cell-based, JC-1 fluorescence, 24 h, 100 nL compound, profiling panel (AID 1170); settings: MM1S mitochondrial potential, higher = more signal
# [10] = resazurin metabolic signal in A549 cells – cell-based, resazurin fluorescence, 24 h, PK04 Diversity Set, profiling panel (AID 1171); settings: A549 viability, higher = more signal, called active from +8 up or from −8 down
# Further: test concentration not given here.
Structure (SMILES),z-score [1],z-score [2],z-score [3],z-score [4],z-score [5],z-score [6],z-score [7],z-score [8],z-score [9],z-score [10]
[N-]=[N+]=NCc1ccccc1[C@H]1OC(c2ccc(OCCCO)cc2)=N[C@@]1(Cc1ccccc1N=[N+]=[N-])C(=O)N1CCOCC1,-0.612,-0.182,-0.659,-2.69,-3.44,-1.26,-0.866 (inactive),-1.11,-2.14,-0.772 (inactive)
COC(=O)[C@]1(Cc2ccccc2CN=[N+]=[N-])N=C(c2ccc(OCCCO)cc2)O[C@@H]1c1ccccc1N=[N+]=[N-],-3.25,-0.028,-5.51,-3.55,-4,1.52,-0.387 (inactive),-1.06,-2.47,-2.73 (inactive)
O=C1O[C@H](c2ccccc2)[C@H](c2ccccc2)N2[C@H]1[C@@H](C(=O)O)[C@]1(C(=O)Nc3ccc(C#CC4(O)CCCCCC4)cc31)[C@H]2c1ccccc1OCCO,0.631,0.0596,-0.0165,-3.38,-4.15,-2.61,-0.521 (inactive),-0.911,-0.681,0.95 (inactive)
CC(C)c1ccc(NN2C(C(O)C3CCCCC3)C=CC3C(=O)N(c4ccccc4)C(=O)C32)cc1 (stereo not given),0.19,-1.19,1.41,-0.381,-0.886,-1.49,-0.176 (inactive),0.227,-1.36,-0.519 (inactive)
COC(=O)[C@@]1(Cc2ccc(F)cc2)[C@H]2c3cc(C(=O)N4CCCC4)n(CCc4c[nH]c5cc(F)ccc45)c3C[C@H]2CN1C(=O)c1ccccc1,-0.767,-0.0351,0.194,-0.234,-1.37,2.18,-1.2 (inactive),-0.449,-1.21,0.339 (inactive)
O=C1NC(=O)C2C1C=CC(C(O)C(O)CO)N2Nc1ccccn1 (stereo not given),0.159,-0.28,2.19,0.434,0.476,0.361,0.117 (inactive),-0.627,0.123,-1.65 (inactive)
COC(=O)[C@@]1(Cc2ccc(F)cc2)[C@H]2c3cc(C(=O)N4CCCC4)n(Cc4ccc(C(F)(F)F)nc4)c3C[C@H]2CN1C(=O)c1ccccc1,-0.29,0.585,-1.06,-2.08,-1.37,1.69,-0.439 (inactive),-0.799,-0.873,0.052 (inactive)
COC(=O)C1(CC(C)C)C=C2C(=C(C)C(=O)C2C)CN1 (stereo not given),-1.23,-0.291,-1.14,-0.945,-1.77,-1.04,-1.83 (inactive),0.147,-0.92,-0.726 (inactive)
C=C(CCCC)/C(=C/C[C@@H](OC(C)=O)c1cccc(OCCO)c1)c1cc(C(=O)OC)ccc1OC,0.771,0.204,0.622,-2.41,-1.98,1.44,-0.288 (inactive),0.186,-0.679,1.25 (inactive)
O=C(NCC(F)(F)F)[C@@H]1c2ccccc2C(=O)N(Cc2cc(C(F)(F)F)cc(C(F)(F)F)c2)[C@H]1c1ccc(CO)cc1,0.964,-0.0843,1.42,-0.202,1.07,1.95,1.36 (inactive),0.801,-0.626,0.651 (inactive)
CC(C)(C)OC(=O)N1[C@@H](C=C(Br)Br)COC1(C)C,0.4,0.46,1.32,-0.255,-0.639,0.175,1.2 (inactive),-0.187,0.548,-1.4 (inactive)
CC[C@H]1C2=C3C(CC[C@H]4C(OCc5ccc(F)cc5C(F)(F)F)OC[C@](C)([C@@H]34)N(C(=O)OC(C)(C)C)C2)C(COC(C)=O)C1COC(C)=O (stereo not given in full),-0.128,-0.154,0.228,-0.814,-2.5,3.43,-1.43 (inactive),-0.555,-1.29,0.226 (inactive)
[N-]=[N+]=NCc1ccccc1C[C@@]1(C(N)=O)N=C(c2ccc(OCCCO)cc2)O[C@@H]1c1ccccc1N=[N+]=[N-],-0.908,-0.278,-0.705,-3,-3.1,-1.07,-0.71 (inactive),-1.08,-0.62,-0.583 (inactive)
C=C(COC)C(=O)CC[C@H](OC(C)=O)c1ccc(CO)o1,0.0053,0.972,-0.582,0.657,1.76,0.378,-0.587 (inactive),-0.563,-0.434,0.642 (inactive)
CC[C@@H]1C=C(C(=O)O)[C@H](c2cccc(Cl)c2)N1S(=O)(=O)c1ccc(C)cc1,-0.0107,-0.762,0.223,0.126,0.0221,-0.743,-0.41 (inactive),-0.623,-0.343,-0.628 (inactive)
C=CCNC(=O)[C@H]1[C@@H]2C(=O)O[C@@H](c3ccccc3)[C@@H](c3ccccc3)N2[C@@H](c2ccc(OCCO)cc2)[C@]12C(=O)N(C(=O)OCCOC)c1ccc(C#CCNC(N)=O)cc12,0.0935,-0.585,0.854,0.952,1.27,0.0391,0.668 (inactive),-0.596,-0.919,-0.226 (inactive)
COC(=O)C(CC#Cc1ccc2c(c1)[C@]1(C(=O)N2)[C@H](C(=O)N2CCCCCCC2)[C@H]2C(=O)O[C@H](c3ccccc3)[C@H](c3ccccc3)N2[C@@H]1c1ccc(OCCO)cc1)C(=O)OC,-0.369,0.231,0.0259,-0.236,0.164,-0.738,-2.32 (inactive),-1.04,-1.44,1.29 (inactive)
COC(=O)[C@H]1N=C(c2ccc(OCCCO)cc2)O[C@H]1c1ccccc1N=[N+]=[N-],-0.206,0.323,-0.151,-0.862,-1.44,-0.434,-0.419 (inactive),-0.739,0.567,-0.15 (inactive)
C=CCNC(=O)[C@H]1[C@@H]2C(=O)O[C@@H](c3ccccc3)[C@@H](c3ccccc3)N2[C@@H](c2ccc(OCCO)cc2)[C@]12C(=O)N(C(=O)OCCOC)c1ccc(C#CCC(C(=O)OC)C(=O)OC)cc12,1.32,0.0681,0.811,0.495,-0.749,-0.517,0.566 (inactive),-0.82,-1.58,-0.0048 (inactive)
CN1C(=O)C2CC=C(C3=CCO[C@@H]3[C@H]3CCCN3S(=O)(=O)c3ccccc3[N+](=O)[O-])CC2C1=O (stereo not given in full),-0.477,0.102,0.302,-0.355,-0.0289,-1.25,-0.655 (inactive),-0.12,-0.242,0.47 (inactive)
COc1c(C)cc(-c2nc(-c3ccccc3)c3c(c2C)CO[Si]3(C(C)C)C(C)C)cc1C,-0.926,-1.12,-0.518,-0.532,-0.931,-0.175,-1.19 (inactive),0.379,-0.294,1.44 (inactive)
CC(C)c1ccc(NN2C(C(O)C(C)c3ccccc3)C=CC3C(=O)N(c4ccccc4)C(=O)C32)cc1 (stereo not given),-0.625,-0.856,-1.03,-1.1,-1.34,-2.13,-1.75 (inactive),-0.628,-0.102,-0.868 (inactive)
COc1ccc(CCNC(=O)[C@@H]2c3ccccc3C(=O)N(C(C)C)[C@H]2c2ccc(CO)cc2)cc1,2.2,1.29,0.188,-0.397,1.1,0.733,-0.232 (inactive),-0.482,0.978,1.12 (inactive)
C#CCN(C(=O)OC(C)(C)C)[C@H](CO)c1ccccc1,-0.413,-0.24,-1.51,-0.404,-0.404,-1.16,0.0135 (inactive),0.136,-0.125,0.659 (inactive)
CC(C)c1ccc(NN2C(C(O)c3ccccc3)C=CC3C(=O)N(c4ccccc4)C(=O)C32)cc1 (stereo not given),1.53,-1.6,1.22,-0.168,0.159,-1.13,0.821 (inactive),-0.197,-0.906,0.235 (inactive)
CCOC(=O)C[C@H]1[C@H](OC(=O)c2ccccc2-c2ccccc2)[C@@H](NC(=O)CC(C)C)c2cc(OCCCO)ccc2N1C(=O)c1ccccc1,0.682,1.32,-0.177,-0.271,0.107,2.01,0.197 (inactive),-0.986,-0.0327,1.65 (inactive)
O=C(N1CCOCC1)[C@]1(CCS(=O)(=O)c2ccccc2)N=C(c2ccc(OCCCO)cc2)O[C@@H]1c1ccccc1,0.569,1.29,0.176,-0.345,-0.0091,1.43,1.14 (inactive),-0.176,-0.424,0.54 (inactive)
CCOC(=O)C=C1C[C@@H](c2cccc([N+](=O)[O-])c2)O[C@@H](c2cccc([N+](=O)[O-])c2)O1,-0.865,-0.477,0.177,-0.71,-0.588,3.97,0.94 (inactive),0.779,-0.351,1.44 (inactive)
C=C(C(=O)CC[C@H](OC(=O)c1ccccc1-c1ccccc1C(=O)O)c1ccc(OCCO)cc1)C(C)C,-0.535,0.484,-0.659,-1.43,-1.48,0.17,0.447 (inactive),0.0683,-0.0663,0.393 (inactive)
